From the supplement of paper PMC6555819

Tests used:
Assay in all cases: PBM binding z-score (relative to random genomic background probes); higher = stronger binding; sequences stand for … in GC…GCGATTGACAGCGTAGAATGAAGG
[1] = system: PPARg:RXRa DBDmut IVT, anti-RXR (DBD mutation: RXRa K156A/R161A, NR concentration 270 nM, RXRa partner concentration 90 nM)
In short: (§1)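 Regression normalization was applied to scanned fluorescence from custom Agilent 4×180K protein-binding microarrays. Before scanning, arrays were incubated 1 h with ligand-free nuclear receptor dimers, and binding was detected with antibodies against each partner (one per run). Binding z-scores use the random background probes as reference.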

[2] = system: PPARg:RXRa IVT, anti-PPARg (NR concentration 270 nM, RXRa partner concentration 90 nM)
In short: as §1

[3] = system: PPARg DBDmut:RXRa IVT, anti-PPARg (DBD mutation: PPARg1 K132A/R137A, NR concentration 270 nM, RXRa partner concentration 90 nM)
In short: as §1

[4] = system: PPARg DBDmut IVT, anti-PPARg (DBD mutation: PPARg1 K132A/R137A, NR concentration 270 nM)
In short: as §1

[5] = system: PPARg homodimer (NR concentration 180 nM)
In short: as §1

[6] = system: PXR:RXRa (NR concentration 270 nM, RXRa partner concentration 90 nM)
In short: as §1

[7] = system: PXR homodimer (NR concentration 270 nM)
In short: as §1

[8] = system: RARa:RXR (NR concentration 270 nM, RXRa partner concentration 90 nM)
In short: as §1

[9] = system: RARa homodimer (NR concentration 270 nM)
In short: as §1

[10] = system: RARb:RXRa (NR concentration 270 nM, RXRa partner concentration 90 nM)
In short: as §1

Row | Sequence | PBM binding z-score [1] | PBM binding z-score [2] | PBM binding z-score [3] | PBM binding z-score [4] | PBM binding z-score [5] | PBM binding z-score [6] | PBM binding z-score [7] | PBM binding z-score [8] | PBM binding z-score [9] | PBM binding z-score [10]
1 | AGAATGAGGTAACCAAAGATCAGGGAAACGCTTG | 3.05 | 2.17 | 1.22 | 1.42 | -0.124 | 0.0437 | -0.0264 | 0.577 | 0.155 | 0.403
2 | TCTGCTAGATCAGTTGGTCAGCTAACGAGCTGCC | 0.357 | -0.283 | -0.43 | -0.675 | -2.6 | -0.872 | -1.07 | -0.915 | -1.97 | -0.199
3 | GCGACTGGGGCATCAGCCGGTTACCATAACTTAA | 3.39 | 2.34 | -1.15 | -1.34 | -0.348 | -0.89 | -0.327 | -0.651 | -1.07 | 0.332
4 | CGTCCAAGGTCAAGGTCAGTGCAAGAGACTCGAA | 3.72 | 4.78 | -0.258 | -0.287 | 3.45 | 5.43 | 2.22 | 5.21 | 1.13 | 5.62
5 | TGAATGAGGTTAAAGATCAGGGGACGTGGCGTCG | 2.48 | 3.35 | 1.21 | 0.582 | 1.75 | 1.7 | -0.086 | 3.31 | 0.0279 | 2.11
6 | AGAACGAGGGCAATGACTTGATAGCACGGGTGGC | 3.17 | 2.49 | 0.669 | -0.215 | 0.348 | 0.345 | 0.000958 | 0.436 | -0.218 | 2.11
7 | CATACAGGGTCAGCTAGGCCAGACTAGGGACGGC | 1.3 | 2.37 | 0.631 | 0.373 | 0.901 | 2.01 | 0.149 | 2.36 | 0.259 | 3.94
8 | TCTCGGAGGACACGAAAGGTCAGAGTTCGACATC | 1.62 | 1.81 | -0.309 | -0.696 | 3.27 | 4.98 | 3 | 5.55 | 1.69 | 4.16
9 | CCTAGCAGGCCAATCTGGGTCAATCAAGGCTTGA | 3.86 | 4.7 | -0.527 | -1.3 | 0.323 | 0.743 | -0.691 | 2.06 | -0.918 | 1.31
10 | TCGAGTAGGTTAGTCGGAGCATTCAGCCAACATA | 2.04 | 1.68 | -0.361 | -0.571 | 0.0245 | -0.452 | -0.761 | -0.167 | -0.593 | -0.208
11 | CCTACTGGGACAAAGGTCATTGATTCCAATGCTC | 5.4 | 7.14 | 1.81 | 1.06 | 4.59 | 5.27 | 2.24 | 6.06 | 2 | 4.45
12 | TTACCAAGGTGAAATGTCGTTGATGCACGCCTTG | 2.04 | 2.84 | 0.312 | 0.465 | 0.892 | 0.271 | -0.455 | 0.706 | -0.394 | 1.44
